The campaign covered roughly 310,000 compounds. About 14,000 (4.5%) showed an effect of 50% or more. Effects have a minus sign here. What follows is part of a selection rich in strong results, with near analogues and random picks from the rest.
target: human ether-à-go-go-related gene (hERG) potassium channel (human, UniProt Q12809); experiment: primary screen, population patch clamp on CHO cells stably expressing hERG; higher = less effect of the substance
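Further: peak tail current of the secondary pulse compared with the same well before compound.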

human ether-à-go-go-related gene (hERG) potassium channel, sequence (Q12809 whole entry, looked up): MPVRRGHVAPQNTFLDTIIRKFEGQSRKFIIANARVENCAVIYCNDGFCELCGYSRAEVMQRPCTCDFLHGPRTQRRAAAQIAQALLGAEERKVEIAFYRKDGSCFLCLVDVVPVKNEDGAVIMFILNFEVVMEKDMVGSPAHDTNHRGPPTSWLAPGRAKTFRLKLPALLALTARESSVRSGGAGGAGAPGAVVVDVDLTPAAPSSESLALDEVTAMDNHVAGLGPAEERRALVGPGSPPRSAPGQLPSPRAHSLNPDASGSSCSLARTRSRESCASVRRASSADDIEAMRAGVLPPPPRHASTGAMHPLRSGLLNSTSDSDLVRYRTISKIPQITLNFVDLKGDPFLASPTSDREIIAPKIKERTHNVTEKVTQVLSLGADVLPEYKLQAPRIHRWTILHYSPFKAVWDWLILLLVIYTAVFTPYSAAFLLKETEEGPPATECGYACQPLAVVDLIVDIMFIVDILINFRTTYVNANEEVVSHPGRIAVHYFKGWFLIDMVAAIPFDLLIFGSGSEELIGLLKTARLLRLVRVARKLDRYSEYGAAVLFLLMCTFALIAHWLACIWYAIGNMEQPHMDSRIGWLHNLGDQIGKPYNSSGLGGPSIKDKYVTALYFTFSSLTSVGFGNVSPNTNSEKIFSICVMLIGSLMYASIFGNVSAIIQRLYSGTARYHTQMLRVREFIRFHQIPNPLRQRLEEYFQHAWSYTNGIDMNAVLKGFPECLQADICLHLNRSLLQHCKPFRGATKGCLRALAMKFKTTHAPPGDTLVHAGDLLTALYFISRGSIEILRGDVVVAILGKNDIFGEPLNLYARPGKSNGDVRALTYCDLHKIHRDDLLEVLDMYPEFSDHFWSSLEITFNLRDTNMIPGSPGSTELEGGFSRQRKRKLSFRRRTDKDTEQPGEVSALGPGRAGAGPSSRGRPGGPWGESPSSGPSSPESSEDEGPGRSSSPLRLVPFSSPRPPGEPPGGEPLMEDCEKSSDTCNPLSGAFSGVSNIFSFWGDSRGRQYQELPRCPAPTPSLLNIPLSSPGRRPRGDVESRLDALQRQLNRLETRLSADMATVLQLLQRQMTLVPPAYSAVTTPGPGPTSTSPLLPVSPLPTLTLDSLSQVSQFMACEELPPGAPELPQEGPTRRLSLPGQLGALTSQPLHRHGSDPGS

| SMILES | hERG current change (%, negative = inhibition) at 10uM |
| --- | --- |
| COc1ccc(-c2cc3nc(C)c(CCC(=O)NCc4ccc(F)cc4)c(C)n3n2)c(OC)c1 | -60.4% |
| O=C(Cn1ccc2ccccc2c1=O)N1CCN(Cc2ccc3c(c2)OCO3)CC1 | -14.8% |
| O=C(CN1C(=O)S/C(=C\c2ccccc2Cl)C1=O)NCCCn1ccnc1 | -44.5% |
| O=C(Nc1ccccc1Cl)O/N=C(/c1ccccc1)c1ccccn1 | 6.47% |
| c1csc(Cn2c(-c3cccs3)nc3ccccc32)c1 | -68.6% |
| CN(C)/C=C/C(=O)c1ccc2noc(-c3ccccc3)c2c1 | -62.6% |
| O=C(CSc1nc2ccccc2c(=O)[nH]1)N1CCN(c2ccccc2F)CC1 | 9.44% |
| COc1ccc(N2CCN(CC(=O)Nc3ccc(C)c(C)c3)CC2)cc1 | -17.3% |
| CSc1ccc(/C=N/N2CCN(Cc3ccc(Cl)cc3)CC2)cc1 | 8.01% |
| Cc1ccccc1NC(=S)/C(=C(\[O-])c1ccc(C)c([N+](=O)[O-])c1)[n+]1ccccc1 | -1.7% |
| CCc1ccc(C(=O)c2cncc(Br)c2)cc1 | -18.3% |
| O=S(=O)(Nc1ccc2c(c1)OCCO2)c1c(F)cccc1F | 3.4% |
| CC(=O)NCCn1c(SCC(=O)c2ccc(Cl)cc2)nc2ccccc2c1=O | -4.33% |
| CCn1cc(CN2CCC(n3nccc3NC(=O)CCc3ccccc3)CC2)cn1 | 2.28% |
| COc1ccc(-c2n[nH]c3c2CN(C(=O)c2ccccc2)CC3)cc1 | -6.13% |
| CCOC(=O)C1CCCN(C2=NC(=O)/C(=C/c3ccc(OC)cc3)S2)C1 (stereo not drawn) | -20.1% |
| Cc1ccc(NCC(=O)N=Nc2c(O)[nH]c3ccc([N+](=O)[O-])cc23)cc1 | -5.06% |
| CN1CCc2nc(NC(=O)COc3ccc4ccccc4c3)sc2C1 | -56.2% |
| CC(OC(=O)c1cccc(S(=O)(=O)N2CCOCC2)c1)C(=O)NC1CCCCC1C (stereo not drawn) | 5.52% |
| Brc1ccccc1C1=Nn2c(nnc2-c2ccccc2)SC1 | 14.5% |
| O=C(NCc1cccc(C(F)(F)F)c1)C1CCCN(c2ncccn2)C1 (stereo not drawn) | -37.1% |
| Cc1cc(C)c(NC(=O)COC(=O)c2ccc([N+](=O)[O-])s2)c(C)c1 | 0.0437% |
| COc1ccc([C@@H]2[C@H]3C(=O)N(c4cccc(C(F)(F)F)c4)C(=O)[C@H]3ON2C)cc1 | -12.1% |
| O=S(N1CCCCC1)C12CC3CC(CC(C3)C1)C2 (stereo not drawn) | -6.95% |
| O=C(O)c1ccccc1OC(C(=O)Nc1cc(Cl)cc(Cl)c1)c1ccccc1 (stereo not drawn) | 13.5% |
| COc1ccc(CCC(N)=O)cc1OC | 11.1% |
| COCCCNCCCOc1ccc(C(C)(C)c2ccccc2)cc1.O=C(O)C(=O)O | -19.9% |

| SMILES | hERG current change (%, negative = inhibition) at 10uM |
| --- | --- |
| O=C(Nc1ccccc1)c1nnn(Cc2ccccc2)c1NC(=O)C(F)(F)F | -7.45% |
| Cc1cc(C)c2c(CN3CCN(C/C=C/c4ccccc4)CC3)cc(=O)oc2c1 | -76.9% |
| CCN1C(=O)CC(N2CCN(c3ccc(Cl)cc3)CC2)C1=O (stereo not drawn) | -14% |
| COc1cc(Cl)c(C)cc1NC(=O)c1ccc2c(c1)OCO2 | 19% |
| CC(C)N1CC(O)=C(c2ccccc2)C1=N | -0.355% |
| COc1ccc(CNC(=O)CCc2c(C)nc3cc(-c4ccccc4OC)nn3c2C)cc1 | -37.7% |
| COc1ccc(NS(=O)(=O)c2ccc(-c3cnc(C4CC4)o3)cc2)cc1OC | 14.6% |
| O=c1[nH]nc(CNc2ccc(C(F)(F)F)cc2)c2ccccc12 | 1.92% |
| COc1ccc(CCNC(=O)c2cc(-c3ccco3)nc3ccccc23)cc1 | 2.98% |
| COc1ccc(N2Cc3ccccc3C2=O)cc1 | 16.2% |
| Cn1c(=O)c2c(nc(N3CCOCC3)n2CCSc2ncccn2)n(C)c1=O | 0.639% |
| O=C(c1cc2c(s1)-c1ccccc1OC2)N1CCCC1 | -4.69% |
| O=c1c2oc3ccccc3c2ncn1Cc1ccc(Cl)cc1 | 11.7% |
| Cc1ccc(-c2nc(CN3CCCCC3CCN3CCCC3=O)c(C)o2)o1 (stereo not drawn) | -51.5% |
| O=C(c1ccc2c(c1)OCO2)N1CCC2(CC1)OCCO2 | -10.6% |
| COc1ccc(C2NC(=O)NC(C)=C2C(=O)OCC2CCCCC2)cc1OC (stereo not drawn) | -2.11% |
| CCN(C(=O)COC(=O)c1cc(Cl)ccc1OC)c1c(N)n(Cc2ccccc2)c(=O)[nH]c1=O | 4.46% |
| CN(C)S(=O)(=O)c1ccc(Cl)c(NC(=O)CSc2nc3ccccc3c(=O)n2CCCN2CCOCC2)c1 | -73.9% |
| COc1ccc(C(C)=O)cc1COC(=O)CCNS(=O)(=O)c1ccc(C)c(C)c1 | -38.3% |
| CCn1c(=O)c2ccccc2n(Cc2ccc([N+](=O)[O-])cc2)c1=O | -77% |
| COc1ccc(NC(=S)N2CCN(C(=O)c3ccco3)CC2)cc1OC | 14.6% |
| CCOC(=O)c1ccc(NC(=O)COc2ccccc2OC)cc1 | 2.1% |
| CCN(Cc1ccccc1)C(=O)C1CCN(Cc2sccc2C)CC1.O=C(O)C(=O)O | -44.3% |
| CCOc1ccccc1NC(C)C(=O)Nc1cc(C(F)(F)F)ccc1N1CCOCC1 (stereo not drawn) | -6.23% |
| CC(c1ccon1)N(C)C(=O)CCc1nnc(Cc2ccc(-c3ccccc3)cc2)o1 (stereo not drawn) | -21.7% |
| CC(=O)N1CCN(CC(O)COc2ccc(Br)cc2)CC1.O=C(O)C(=O)O (stereo not drawn) | -10.7% |
| CC(C)N1CCN(Cc2cccc(-c3ccco3)c2)CC1CCO (stereo not drawn) | -35.9% |
